Pf growth 96h = inhibits malaria parasite growth, 96 h; AID 504834; P. falciparum luciferase reporter growth, 96 h; 320,000 tested, 6.9% active; Potency, µM (titrated, usually from 28.7 µM), without a hit: top-dose activity change, negative = inhibition, most hits filed as inhibitors; further: potency means the concentration at half of the fitted maximal effect; on the % scale 0 is the no-effect control and ±100 the full control effect
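Luminescence readout: decreased luciferase signal marks inhibited growth of reporter-expressing P. falciparum in infected red cells (2% hematocrit, 0.05% parasitemia final), exposed to compound two generations (96 h, 37 C, 5% CO2).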
Shiga toxin inh = Shiga toxin inhibition. AID 2315. inhibition, % at 38.7 µM. Vero cells, Shiga toxin protein synthesis inhibition reporter. 290,000 tested, 9.2% active; in the data active means inhibition mostly above about 28%, no sharp cut-off; inactive means mostly below about 43%; further: 0% is about no effect
LmPK inh = LmPK (Leishmania mexicana) enzyme inhibition; purified LmPK, Kinase-Glo ATP luminescence, 1 h; Potency, µM (series often up to 57.5 µM), without a hit: at the highest dose activity change, negative = inhibition, usual class: inhibitors; 290,000 tested, 0.37% active; AID 1721; further: potency means the concentration at half of the fitted maximal effect; on the % scale 0 is the no-effect control and ±100 the full control effect
Target sequence (Q27686 whole entry, looked up): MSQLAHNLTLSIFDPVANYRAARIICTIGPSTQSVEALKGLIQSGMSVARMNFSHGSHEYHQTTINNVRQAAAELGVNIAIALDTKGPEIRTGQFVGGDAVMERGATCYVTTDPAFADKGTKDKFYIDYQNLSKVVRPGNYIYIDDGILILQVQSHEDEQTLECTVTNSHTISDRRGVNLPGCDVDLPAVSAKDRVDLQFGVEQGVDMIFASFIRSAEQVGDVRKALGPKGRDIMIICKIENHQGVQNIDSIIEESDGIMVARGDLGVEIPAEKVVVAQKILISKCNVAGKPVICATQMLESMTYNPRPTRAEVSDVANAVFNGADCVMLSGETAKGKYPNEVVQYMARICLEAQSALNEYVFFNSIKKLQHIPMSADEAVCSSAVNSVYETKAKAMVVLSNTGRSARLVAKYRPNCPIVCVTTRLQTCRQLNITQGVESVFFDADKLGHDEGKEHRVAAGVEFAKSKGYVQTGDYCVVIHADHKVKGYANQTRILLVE
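Kinase-Glo luminescence read after 1 h RT reaction of 0.1 nM LmPK with 0.5 mM PEP and 0.1 mM ADP. Activity scaled between uninhibited and enzyme-free controls.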
Cycloheximide cs = affects cycloheximide protein synthesis inhibition readout, counter-screen | cell reporter, cycloheximide protein synthesis inhibition counterscreen | max response, % | 300,000 tested, 12% active | AID 2314; in the data active means max response mostly above about 13%, no sharp cut-off; inactive means mostly below about 14%; further: read at 38.3 µM for the half of the compounds with a filed dose; 0% is about no effect
Pf growth 48h = inhibits P. falciparum growth in the first generation, 48 h; 310,000 tested, 5.9% active; P. falciparum luciferase growth in erythrocytes, 48 h; AID 504832; Potency, µM (doses to about 28.7 µM), inactives show at the top dose activity change, negative = inhibition, most hits filed as inhibitors; further: potency means the concentration at half of the fitted maximal effect; on the % scale 0 is the no-effect control and ±100 the full control effect
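Cell-based growth assay: transgenic P. falciparum expressing firefly luciferase, cultured in red cells within RPMI 1640 containing 0.5% w/v Albumax, 24 mM bicarbonate and gentamycin. A drop in luciferase activity indicates inhibition.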
An asterisk follows results filed as active; [ ] = remark or other dose. Hits are enriched below; roughly 22% of the tested compounds scored in any of these assays. Unless noted, the call rests on the fitted dose curve; in most records, active means well fitted inhibition curve with a large enough effect; inconclusive means small, poorly fitted or top-dose-only effect, or another doubt; inactive means no such curve, though single readings can be large or run the other way.

Screening Cc1ccc(NC(=O)C2=C(c3ccccc3)S(=O)(=O)CCS2(=O)=O)cc1 returned Pf growth 96h 0%, Shiga toxin inh 22, LmPK inh 5%, Cycloheximide cs 34* and Pf growth 48h 0%.
`CCN(/C=N/c1sc2c(c1C#N)CCCCC2)CC` gave Pf growth 96h 165%, Shiga toxin inh 67*, LmPK inh -6%, Cycloheximide cs 52* and Pf growth 48h 76%.
CC1CCCN(C(=O)COc2ccc3c(c2)OCO3)C1 (stereo not drawn) was read as Pf growth 96h 62%, Shiga toxin inh 64*, LmPK inh -11%, Cycloheximide cs 48* and Pf growth 48h 42%.
For Cc1nnc(SCC(=O)N(CC(C)C)C2CCS(=O)(=O)C2)s1 (stereo not drawn) the results were Pf growth 96h 0% and Pf growth 48h 0%.
For O=C(Nc1ccc(OC(F)(F)F)cc1)c1[nH]ncc1[N+](=O)[O-] the results were Pf growth 96h inconclusive, Shiga toxin inh 78*, LmPK inh -4%, Cycloheximide cs 43* and Pf growth 48h 68%.
`CC1(C)Cc2c(sc3nc(-c4ccccc4)n(N)c(=O)c23)CO1` gave Pf growth 96h inconclusive, Shiga toxin inh 46, LmPK inh 4%, Cycloheximide cs 11 and Pf growth 48h 52%.
`O=C1Nc2ccc(NS(=O)(=O)c3cccs3)c3cccc1c23` gave Pf growth 96h 10µM*, Shiga toxin inh 9, LmPK inh 3%, Cycloheximide cs 12 and Pf growth 48h 7%.
Screening C=Cc1ccc(S(=O)(=O)O)cc1 returned Pf growth 96h 1%, Shiga toxin inh 2, Cycloheximide cs -5 and Pf growth 48h -9%.
`O=C(Nc1cccc(-c2nc3ccccc3[nH]2)c1)c1ccccn1` gave Pf growth 96h -9%, Shiga toxin inh 19, LmPK inh -10%, Cycloheximide cs 14 and Pf growth 48h 3%.
COc1ccc(CCNC(=O)C(=O)NCC2OCCN2S(=O)(=O)c2cc(F)ccc2F)cc1OC (stereo not drawn) was read as Pf growth 96h 3%, Shiga toxin inh 17, LmPK inh -2%, Cycloheximide cs 2 and Pf growth 48h inconclusive.
COc1cc(C2NC(=O)NC(O)(C(F)(F)F)C2C(=O)c2cccs2)ccc1O (stereo not drawn) was read as Pf growth 96h 13µM*, Shiga toxin inh 87*, LmPK inh 1%, Cycloheximide cs 34* and Pf growth 48h 0%.
`CN(C)/C=C(\C#N)C(=O)N/N=C/c1ccccc1` gave Pf growth 96h 174%, Shiga toxin inh 96, LmPK inh -7%, Cycloheximide cs 27* and Pf growth 48h 207%.
Screening O=C1N/C(=N/N=C/c2ccco2)SC1Cc1ccccc1 (stereo not drawn) returned Pf growth 96h 0%, Shiga toxin inh 28, LmPK inh 1%, Cycloheximide cs 6 and Pf growth 48h inconclusive.
Screening CC1CC=CC2C1C(=O)N(Cc1ccccc1)C2c1ccc(-c2cc3ccccc3s2)cc1F (stereo not drawn) returned Shiga toxin inh 96* and Cycloheximide cs 49*.
Screening CS(=O)CCC(NS(=O)(=O)c1ccccc1)C(=O)O (stereo not drawn) returned Pf growth 96h 9.3µM*, Shiga toxin inh -6, LmPK inh -11%, Cycloheximide cs -2 and Pf growth 48h inconclusive.
`Cc1cc(C)c2c(N)c(C(=O)NC3CCCC3)sc2n1` gave Pf growth 96h 6%, Shiga toxin inh 70*, LmPK inh 0%, Cycloheximide cs 20* and Pf growth 48h 15%.
`CCOC(=O)CC1C(=O)NCCN1C(=O)c1cc2c(=O)n3ccccc3nc2s1` (stereo not drawn) gave Pf growth 96h 10µM*, Shiga toxin inh 12, LmPK inh 0% and Cycloheximide cs 25.
`O=C(O)CC1(CC(=O)NCc2cc(F)cc3c2OCOC3)CCCCC1` gave Pf growth 96h inconclusive, Shiga toxin inh 15, LmPK inh 0%, Cycloheximide cs 0 and Pf growth 48h -15%.
Screening CC(=O)c1ccc(NC(=O)C(C)OC(=O)c2ccc3c(c2)nc(C)n3-c2ccccc2)cc1 (stereo not drawn) returned Pf growth 96h 21%, Shiga toxin inh 45*, LmPK inh -2%, Cycloheximide cs 29* and Pf growth 48h 1%.
`CCOC(=O)c1cccc(C(=O)OCC)n1` gave Pf growth 96h 3%, Shiga toxin inh -13, LmPK inh -4%, Cycloheximide cs -1 and Pf growth 48h 11%.
Screening O=C(NC1CCCCC1)N1CCCC(c2nc(-c3cccs3)no2)C1 (stereo not drawn) returned Pf growth 96h -20%, Shiga toxin inh 18, LmPK inh -1%, Cycloheximide cs -2 and Pf growth 48h -5%.
For COc1ccc(-c2cc(C(=O)NN)[nH]n2)cc1OC the results were Pf growth 96h 6%, Shiga toxin inh 12, LmPK inh 2%, Cycloheximide cs 8 and Pf growth 48h 7%.
`COc1ccc(-c2nc3c4ccccc4[nH]c(=O)n3n2)cc1` gave Pf growth 96h inconclusive, Shiga toxin inh 55*, LmPK inh 6%, Cycloheximide cs 24* and Pf growth 48h -28%.
`COc1ccc(Cc2nnc(NC(=O)CS(=O)(=O)c3ccccc3)s2)cc1OC` gave Pf growth 96h -20%, Shiga toxin inh 0, LmPK inh -6%, Cycloheximide cs -1 and Pf growth 48h -13%.
COc1ccc(C(=O)Oc2cc(C)[nH]c(=O)c2[N+](=O)[O-])cc1 was read as Pf growth 96h -8%, Shiga toxin inh -11, LmPK inh -5%, Cycloheximide cs -2 and Pf growth 48h 27%.
Screening CN(Cc1cccnc1)Cc1cn(C)nc1-c1ccc(Oc2ccccc2)cc1 returned Pf growth 96h inconclusive, Shiga toxin inh -6, LmPK inh 4%, Cycloheximide cs -3 and Pf growth 48h inconclusive.
For COc1ccc2cc3cc(C(=O)N4CCCCCC4)oc3nc2c1 the results were Pf growth 96h inconclusive, Shiga toxin inh 72*, LmPK inh -7%, Cycloheximide cs 41* and Pf growth 48h 0%.
For CC(C)CCCC(C)C1CC(=O)C2=C3CCC4CC(O)CCC4(C)C3CCC21C (stereo not drawn) the results were Pf growth 96h inconclusive and Pf growth 48h -22%.
For COc1cc(C(=O)Nc2cccc(S(=O)(=O)NCc3ccco3)c2)cc(OC)c1OC the results were Pf growth 96h -71% and Pf growth 48h inconclusive.
COc1cccc(C(=O)Nc2cc(C)on2)c1OC was read as Pf growth 96h 68%, Shiga toxin inh 76*, LmPK inh 11%, Cycloheximide cs 49* and Pf growth 48h 186%.
